Test results reported in PubChem BioAssay AID1259245 (Vanderbilt High Throughput Screening Facility, 2017).
Out of some 40,000 compounds screened, about 1,400 (3.5%) were called active.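 The calls were made as follows: active = any of four per-well response measures lying three or more SD from its plate-wide compound average, in either direction; inactive = the rest, inconclusive results apart.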 Many of the other results were omitted from the sample, so actives are more common in it than they were.

The molecules below were run against Voltage-dependent calcium channel gamma-2 subunit (Mus musculus) + Glutamate receptor 2 (Rattus norvegicus) (UniProt O88602+P19491) (assay: AMPAR-TARP gamma-2 complex positive or negative modulation – cell-based, membrane potential dye, primary screen (AID 1259245)). Conditions: HEK293 GluA2+stargazin, membrane potential dye (FDSS), glutamate EC50, at 30 µM, hits were called plate by plate, in both directions; compound max-min signal: compound-alone response (agonism); glutamate slope, % of max: measured here: glutamate response slope, % max.
Voltage-dependent calcium channel gamma-2 subunit (Mus musculus) + Glutamate receptor 2 (Rattus norvegicus), sequence (O88602 whole entry, looked up): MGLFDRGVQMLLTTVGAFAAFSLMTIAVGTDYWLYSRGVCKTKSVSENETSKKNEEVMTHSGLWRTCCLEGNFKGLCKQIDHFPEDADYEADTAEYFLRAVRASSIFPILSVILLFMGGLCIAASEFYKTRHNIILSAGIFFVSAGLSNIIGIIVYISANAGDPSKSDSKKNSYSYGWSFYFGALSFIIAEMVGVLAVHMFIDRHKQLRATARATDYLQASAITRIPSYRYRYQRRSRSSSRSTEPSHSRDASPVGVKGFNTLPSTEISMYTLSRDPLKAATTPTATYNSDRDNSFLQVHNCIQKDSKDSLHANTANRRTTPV
Voltage-dependent calcium channel gamma-2 subunit (Mus musculus) + Glutamate receptor 2 (Rattus norvegicus), sequence (P19491 whole entry, looked up): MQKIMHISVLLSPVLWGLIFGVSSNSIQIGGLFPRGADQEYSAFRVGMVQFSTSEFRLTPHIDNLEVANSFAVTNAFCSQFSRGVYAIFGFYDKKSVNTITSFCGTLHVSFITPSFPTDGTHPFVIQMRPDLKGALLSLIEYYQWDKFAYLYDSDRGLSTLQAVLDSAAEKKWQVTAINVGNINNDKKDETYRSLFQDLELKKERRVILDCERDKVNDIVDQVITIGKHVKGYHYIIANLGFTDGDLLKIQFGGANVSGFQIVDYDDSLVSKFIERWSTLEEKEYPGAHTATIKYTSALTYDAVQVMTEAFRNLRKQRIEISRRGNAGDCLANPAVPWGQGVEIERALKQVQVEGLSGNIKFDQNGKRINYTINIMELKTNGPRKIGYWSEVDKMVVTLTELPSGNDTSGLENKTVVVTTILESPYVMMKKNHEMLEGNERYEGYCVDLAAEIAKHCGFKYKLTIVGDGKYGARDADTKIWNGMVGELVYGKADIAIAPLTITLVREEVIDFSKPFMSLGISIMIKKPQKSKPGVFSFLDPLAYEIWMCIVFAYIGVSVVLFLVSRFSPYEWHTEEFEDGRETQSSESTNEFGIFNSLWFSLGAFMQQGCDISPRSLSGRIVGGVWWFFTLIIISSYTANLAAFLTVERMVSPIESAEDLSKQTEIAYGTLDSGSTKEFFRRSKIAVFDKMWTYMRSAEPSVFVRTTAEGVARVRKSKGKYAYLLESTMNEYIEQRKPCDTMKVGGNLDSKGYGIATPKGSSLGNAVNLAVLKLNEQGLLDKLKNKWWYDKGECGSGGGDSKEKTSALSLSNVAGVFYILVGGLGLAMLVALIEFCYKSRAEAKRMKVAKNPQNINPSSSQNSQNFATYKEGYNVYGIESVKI

Row | Structure (SMILES) | compound max-min signal | glutamate response, % of max | glutamate slope, % of max
1 | COc1cn(CC(=O)Nc2ccc3c(c2)OCO3)c(CSc2nnnn2C)cc1=O | 0.0535 | 23.6% (inactive) | 48.2%
2 | COc1ccc(S(=O)(=O)NCC(O)c2cccn2C)c(C)c1 (configuration not stated) | 0.107 | 43.5% (inactive) | 60.7%
3 | COc1cc(Cl)ccc1C(=O)NC1(c2nc(-c3ccsc3)no2)CCCCC1 | 0.0754 | 37.6% (inactive) | 63.1%
4 | COCCNC(=O)Cn1cc(-c2nnc(C)o2)c2ccccc21 | 0.0888 | 38.9% (inactive) | 57.5%
5 | O=C(NCCCN1CCCC1=O)C(=O)Nc1c2c(nn1-c1cccc(Cl)c1)CSC2 | 0.0244 | 21.6% (inactive) | 47%
6 | CC(C)(C)n1ncc2c(=O)n(NC(=O)Cc3ccc([N+](=O)[O-])cc3)cnc21 | 0.0341 | 22.1% (inactive) | 47.4%
7 | Cc1ccc(N2CCN(C(=O)COc3nccc(C)n3)CC2)nn1 | 0.0842 | 38.9% (inactive) | 61.3%
8 | COc1ccc(CCS(=O)(=O)Nc2ccc3c(c2)N(C(C)=O)CC3)cc1 | 0.0917 | 25.2% (inactive) | 47.2%
9 | O=C(CCSc1ccccc1)NCC1(c2cccs2)CCOCC1 | 0.0983 | 28% (inactive) | 50.4%
10 | O=C(NNC(=O)c1ccc(=O)n(Cc2ccccc2)c1)c1ccc(F)c(F)c1 | 0.0736 | 29.9% (inactive) | 51.5%
11 | CN(C)C(CNC(=O)C(=O)Nc1ccc2c(c1)OCCO2)c1cccn1C (configuration not stated) | 0.0533 | 30.5% (inactive) | 63.5%
12 | CCOC(=O)N1CCc2c(sc(NC(=O)c3ccccc3Cl)c2-c2nc3ccccc3s2)C1 | 0.11 | 43.3% (inactive) | 61.3%
13 | CSc1ccccc1NC(=O)c1nc(-c2cnccn2)no1 | 0.143 | 23.2% (inactive) | 49.2%
14 | COc1ccc(S(=O)(=O)NCC(c2ccsc2)N2CCCCCC2)cc1F (configuration not stated) | 0.168 | 17.6% (active) | 30.2%
15 | CCOc1ccc2nc(N(Cc3ccncc3)C(=O)/C=C/c3cccs3)sc2c1 | 0.107 | 21.1% (inactive) | 47.3%
16 | COCC(C)(O)CNC(=O)c1cc(C)oc1C (configuration not stated) | 0.0874 | 39.3% (inactive) | 66.3%
17 | O=S(=O)(/C=C/c1ccccc1)NCC#CCN1CCc2ccccc2C1 | 0.144 | 41.7% (active) | 55.5%
18 | COC(=O)c1ccc(NC(=O)CSc2nc(-c3ccccc3)c(N)s2)cc1 | 0.12 | 38.3% (inactive) | 63%
19 | CC(C)C(=O)Nc1ccc(SCC(=O)c2ccccc2)nn1 | 0.113 | 25.4% (inactive) | 42.3%
20 | COc1ccc(NC(=O)C(=O)Nc2cc([N+](=O)[O-])ccc2C)cc1OC | 0.325 | 62.6% (active) | 80.6%
21 | COc1ccc(NC(C)=O)cc1NC(=O)CCCn1nc(-c2ccccc2)ccc1=O | 0.08 | 33.8% (inactive) | 52.7%
22 | CCS(=O)(=O)N1CCCc2ccc(NS(=O)(=O)c3cc(Cl)ccc3OC)cc21 | 0.119 | 44.4% (inactive) | 80.9%
23 | CCS(=O)(=O)N1CCCc2ccc(NS(=O)(=O)c3cc(C)c(C)cc3OC)cc21 | 0.0618 | 43.6% (inactive) | 69.1%
24 | COc1nn(C)cc1C(=O)NCC(=O)Nc1cccc(C)c1C | 0.067 | -0.69% (active) | 4.95%
25 | CCOc1ccc(S(=O)(=O)NCC(O)c2ccsc2)cc1F (configuration not stated) | 0.128 | 48.1% (inactive) | 69%

Row | Structure (SMILES) | compound max-min signal | glutamate response, % of max | glutamate slope, % of max
26 | Cn1cccc1C(CNS(=O)(=O)c1ccc(F)cc1)N1CCOCC1 (configuration not stated) | 0.0736 | 28.1% (inactive) | 55.5%
27 | CC(=O)c1sc(NC(=O)C2CCCN(S(C)(=O)=O)C2)nc1-c1ccccc1 (configuration not stated) | 0.126 | 21.7% (inactive) | 40.2%
28 | COC(=O)c1ccsc1NC(=O)CC1Sc2ccccc2NC1=O (configuration not stated) | 0.0707 | 30.1% (inactive) | 49.8%
29 | COc1ccc(NC(C)=O)cc1NC(=O)c1ccc(=O)[nH]n1 | 0.159 | 38.5% (active) | 57.1%
30 | O=C(CCn1ccc(=O)[nH]c1=O)N1CCN(c2ccc(-c3ccccn3)nn2)CC1 | 0.117 | 16.7% (inactive) | 21.1%
31 | CCOc1ccccc1C(=O)N1CCN(c2ccc(-c3ccccn3)nn2)CC1 | 0.189 | 31.9% (active) | 43.1%
32 | CC1CC(=O)Nc2c1c(NC(=O)c1ccc3c(c1)OCO3)nn2C (configuration not stated) | 0.11 | 23.6% (active) | 38.4%
33 | O=S(=O)(c1ccc2c(c1)CCCC2)N1CCN(c2ccc3nncn3n2)CC1 | 0.0592 | 23.2% (inactive) | 46.1%
34 | COc1ccc(S(=O)(=O)N2CCN(c3ccc4nncn4n3)CC2)cc1C | 0.114 | 18.4% (inactive) | 44.4%
35 | Cc1nc(NC(=O)c2ccc3c(c2)CCCC3)sc1C | 0.129 | 29.7% (inactive) | 50.6%
36 | COCCNC(=O)C(=O)Nc1cc(N2CCCS2(=O)=O)ccc1OC | 0.105 | 22.8% (inactive) | 46.1%
37 | CCn1ccnc1N1CCN(C(=O)c2ccccc2Cl)CC1 | 0.0774 | 50% (inactive) | 67.4%
38 | CC(O)(CNC(=O)/C=C/c1ccccc1)c1ccccc1 (configuration not stated) | 0.0976 | 44.2% (inactive) | 61.2%
39 | O=C(NC(C(=O)N1CCCCC1)C12CC3CC(CC(C3)C1)C2)c1ccc(F)cc1 (configuration not stated) | 0.0524 | 56.1% (active) | 79.2%
40 | COc1ccc(NC(=O)C(=O)NCC2CCN(C)CC2)c(OC)c1 | 0.0817 | 43.1% (inactive) | 70.1%
41 | CCCN(CCC)S(=O)(=O)c1cc([N+](=O)[O-])ccc1C | 0.0514 | 71% (active) | 88.7%
42 | O=C(Nc1sc2ccccc2c(=O)c1-c1ccc2c(c1)OCO2)c1ccco1 | 0.14 | 24.9% (inactive) | 55.4%
43 | CCOc1ccc(CC(=O)Nc2nn(C)c3c2C(C)CC(=O)N3)cc1 (configuration not stated) | 0.129 | 42.6% (inactive) | 64.1%
44 | O=S(=O)(NCC(O)c1ccsc1)c1cccs1 (configuration not stated) | 0.105 | 47.4% (inactive) | 63.3%
45 | COc1ccc(C)cc1S(=O)(=O)NCC1CCN(C2CCCC2)CC1 | 0.046 | 35.2% (inactive) | 60.4%
46 | Cc1ccc(S(=O)(=O)Nc2ccccc2C(=O)Nc2ccc3c4c(cccc24)CC3)cc1 | 0.105 | 43.6% (inactive) | 62.4%
47 | CN1CCN(c2ccc(-c3cccc(NC(=O)COc4ccc(F)cc4F)c3)nn2)CC1 | 0.0723 | 38.5% (inactive) | 60.1%
48 | COc1ccc(C(CNC(=O)c2cc(C)cc(C)c2)N2CCOCC2)cc1 (configuration not stated) | 0.0728 | 37.2% (inactive) | 50.1%
49 | CCOCCn1c(=O)c2c(nc3n2CCCN3c2ccc(Br)cc2)n(C)c1=O | 0.127 | 46.2% (inactive) | 67.4%
50 | COc1ccc(-c2ccc(N3CCN(C(=O)c4ccc(=O)[nH]n4)CC3)nn2)cc1 | 0.0223 | 13.3% (inactive) | 24.1%

Row | Structure (SMILES) | compound max-min signal | glutamate response, % of max | glutamate slope, % of max
51 | O=S(=O)(c1ccc(C2CCCCC2)cc1)N1CCC(Cc2ccccc2)CC1 | 0.0564 | 25.6% (inactive) | 44.4%
52 | O=S(=O)(c1ccc(F)cc1F)N1CCN(c2ccc(-c3cccs3)nn2)CC1 | 0.0403 | 12.3% (inactive) | 30.1%
53 | Cc1ccc(-c2nc3c(C)cc(C)cc3c(=O)o2)cc1 | 0.127 | 23.3% (inactive) | 45.9%
54 | COc1ccc(CC(=O)Nc2ccc3c(c2)N(S(=O)(=O)c2ccccc2)CCC3)cc1 | 0.0777 | 49% (inactive) | 74.3%
55 | COc1ccc(CN(CC(=O)N(C)c2ccccc2)S(=O)(=O)c2cccnc2)cc1 | 0.128 | 30.9% (inactive) | 52.8%
56 | COc1ccc(-n2nnc3c(N4CCN(C(=O)C(C)Oc5ccccc5)CC4)ncnc32)cc1 (configuration not stated) | 0.0918 | 83.4% (active) | 124%
57 | COC(=O)c1c(NC(=O)CC2NCCNC2=O)sc(C)c1C (configuration not stated) | 0.0942 | 53% (active) | 55.8%
58 | COc1cccc(-n2nnc3c(N4CCN(C(=O)c5c(OC)cccc5OC)CC4)ncnc32)c1 | 0.0804 | 29.1% (inactive) | 53.7%
59 | CC(C)c1cc(NCCN2CCOCC2)n2ncc(-c3ccccc3)c2n1 | 0.126 | 34% (inactive) | 54.5%
60 | COc1cc(CN2CCN(c3nccn3C)CC2)cc(OC)c1 | 0.0438 | 12.8% (inactive) | 27.6%
61 | COc1ccc2c(=O)c(Oc3ccc(C(=O)Nc4cccnc4)cc3)c(C)oc2c1 | 0.137 | 24.4% (inactive) | 41.6%
62 | O=C(NCC1CCN(Cc2ccsc2)CC1)C(=O)Nc1ccon1 | 0.08 | 38.4% (inactive) | 57.1%
63 | CCOc1ccc(S(=O)(=O)NCc2ccc3c(c2)OCO3)cc1OCC | 0.0924 | 30.4% (inactive) | 55.6%
64 | COc1ccc(S(=O)(=O)Nc2ccc3c(c2)CCCN3S(C)(=O)=O)cc1C | 0.0764 | 41% (inactive) | 56.8%
65 | Cc1ccc(-n2ncc3c(=O)n(CC(=O)N4CCc5ccccc54)cnc32)cc1C | 0.12 | 54.7% (inactive) | 80.7%
66 | O=[N+]([O-])c1cccc(S(=O)(=O)NCC(c2cccs2)N2CCOCC2)c1 (configuration not stated) | 0.129 | 23.5% (active) | 44.4%
67 | O=C(NC1CCCCCC1)c1ccc(S(=O)(=O)c2ccccc2)nc1 | 0.0387 | 28.2% (inactive) | 47.7%
68 | Cc1cccc(Cn2c(=O)c3c(nc4n(-c5ccccc5O)c(C)c(C)n34)n(C)c2=O)c1 | 0.11 | 3.33% (active) | 16.2%
69 | COc1cccc(C(CNC(=O)c2ccc(OC(C)C)cc2)N2CCOCC2)c1 (configuration not stated) | 0.0693 | 22.5% (inactive) | 42.1%
70 | Cc1cnc2c(c1SCc1ccc([N+](=O)[O-])cc1)c(=O)n(C)c(=O)n2C | 0.158 | 47.1% (active) | 69.5%
71 | O=C(NCC(O)(c1ccccc1)C1CC1)c1ccccc1Br (configuration not stated) | 0.0722 | 13.9% (inactive) | 40%
72 | COC(=O)c1cc(OC)c(OC)cc1NC(=O)c1cc(C)oc1C | 0.112 | 34.9% (inactive) | 55.7%
73 | COc1ccc(Cl)cc1NC(=O)Nc1cc(N2CCCS2(=O)=O)ccc1C | 0.0964 | 36.6% (inactive) | 48.9%
74 | Cc1ccc(NC(=O)c2ccc(S(=O)(=O)N3CCCC3)cc2)c(C(=O)c2ccccc2)c1 | 0.117 | 44% (inactive) | 65.3%
